Measured values from PubChem BioAssay (NCATS).
Results filed as inconclusive are left out. Calls of active or inactive are those of the source. Calls come from the whole dose curve; as a rule, active = well fitted inhibition curve with a large enough effect; inconclusive = small, poorly fitted or top-dose-only effect; inactive = flat fitted curve, though single readings scatter.

How the values were obtained:
PAD = assay: qHTS profiling for inhibitors of Plasmodium falciparum proliferation (AID 504749);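 note: 0% = DMSO vehicle and full inhibition = artemisinin control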; details: P. falciparum in erythrocytes, SYBR Green DNA, 72 h; series mostly up to 28.7 µM
Summary of the method: (§1)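 Infected RBCs, 0.3% parasitemia/2.5% Hct final; cpd 72 h, 37 C, 5% CO2; lysis buffer with saponin/triton/SYBR Green I, o/n RT dark; FI 485/535; norm. to artemisinin (0.29 uM) and DMSO.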

PC15 = assay: as above; details: P. falciparum in erythrocytes, SYBR Green DNA, 72 h; series mostly up to 28.7 µM
Summary of the method: as §1

PC26 = assay: as above; details: P. falciparum in erythrocytes, SYBR Green DNA, 72 h; series mostly up to 28.7 µM
Summary of the method: as §1

PC49 = assay: as above; details: P. falciparum in erythrocytes, SYBR Green DNA, 72 h; series mostly up to 28.7 µM
Summary of the method: as §1

SC27B = assay: as above; details: P. falciparum in erythrocytes, SYBR Green DNA, 72 h; series mostly up to 28.7 µM
Summary of the method: as §1

TAB109 = assay: as above; details: P. falciparum in erythrocytes, SYBR Green DNA, 72 h; series mostly up to 28.7 µM
Summary of the method: as §1

TAB113 = assay: as above; details: P. falciparum in erythrocytes, SYBR Green DNA, 72 h; series mostly up to 28.7 µM
Summary of the method: as §1

TAB165 = assay: as above; details: P. falciparum in erythrocytes, SYBR Green DNA, 72 h; series mostly up to 28.7 µM
Summary of the method: as §1

W2 = assay: as above; details: P. falciparum in erythrocytes, SYBR Green DNA, 72 h; series mostly up to 28.7 µM
Summary of the method: as §1

CRL-7250 = normal cell line; assay: Cytotoxic Profiling of Annotated Libraries Using Quantitative High-Throughput Screening (AID 1296008); details: Five cell lines viability, CellTiter-Glo ATP luminescence, 48-72 h; stronger effect = lower value; for max response: % is set by controls: 0 for no effect and ±100 for the full control effect
Summary of the method: (§2)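 Cytotoxicity was measured as CellTiter-Glo ATP luminescence, read after 10 min at room temperature. Compound treatment of the cells lasted 48 or 72 hr at 37 degrees Celsius in a qHTS format.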

HEK293 = assay: as above; details: Five cell lines viability, CellTiter-Glo ATP luminescence, 48-72 h; stronger effect = lower value
Summary of the method: as §2

HaCat [1] = assay: as above; details: Five cell lines viability, CellTiter-Glo ATP luminescence, 48-72 h; stronger effect = lower value
Summary of the method: as §2

KB-3-1 = assay: as above; details: Five cell lines viability, CellTiter-Glo ATP luminescence, 48-72 h, stronger effect = lower value
Summary of the method: as §2

NIH3T3 = assay: as above; details: Five cell lines viability, CellTiter-Glo ATP luminescence, 48-72 h; stronger effect = lower value
Summary of the method: as §2

HACAT [2] = assay: qHTS assay to identify novel small-molecules to repurpose for Merkel cell carcinoma treatment (AID 1296009); details: MCC and control cell lines, CellTiter-Glo viability, 72 h; at 44.8 µM (top of the series) unless noted
Summary of the method: (§3)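 72 hr, 37 degree celsius; NPC 8-pt / MIPE 11-pt dose response; compound pinned in DMSO; CellTiter-Glo, 10 min RT, luminescence; normalized to no-cell and DMSO controls.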

MCC-13 = assay: as above; details: MCC and control cell lines, CellTiter-Glo viability, 72 h; series mostly up to 46 µM
Summary of the method: as §3

MCC-26 = assay: as above; details: MCC and control cell lines, CellTiter-Glo viability, 72 h; series mostly up to 46 µM
Summary of the method: as §3

MKL-1 = assay: as above; details: MCC and control cell lines, CellTiter-Glo viability, 72 h; series mostly up to 46 µM
Summary of the method: as §3

MKL-2 = assay: as above; details: MCC and control cell lines, CellTiter-Glo viability, 72 h; series mostly up to 46 µM
Summary of the method: as §3

HEK293T = assay: as above; details: MCC and control cell lines, CellTiter-Glo viability, 72 h; at 44.8 µM (top of the series) unless noted
Summary of the method: as §3
Note: nearly all actives have a fitted effect of over 60% in size.

O=C(O)Cc1ccc(CCNS(=O)(=O)c2ccc(Cl)cc2)cc1
inactive: Potency (PAD) | Potency (PC15) | Potency (PC26) | Potency (PC49) | Potency (SC27B) | Potency (TAB109) | Potency (TAB113) | Potency (TAB165) | Potency (W2) | max response (CRL-7250) 2.04% | max response (HEK293) -7.16% | outcome (HaCat [1]) | max response (KB-3-1) 0.272% | max response (NIH3T3) -0.48% | outcome (HACAT [2]) | outcome (MCC-13) | outcome (MCC-26) | outcome (MKL-1) | outcome (MKL-2)

COc1ccc(NS(=O)(=O)c2ccc(N)cc2)nn1
inactive: Potency (PAD) | Potency (PC15) | Potency (PC26) | Potency (PC49) | Potency (SC27B) | Potency (TAB109) | Potency (TAB113) | Potency (TAB165) | Potency (W2) | max response (CRL-7250) 3.69% | outcome (HEK293) | outcome (HaCat [1]) | max response (KB-3-1) 14.2% | max response (NIH3T3) -9.1% | outcome (HACAT [2]) | outcome (HEK293T) | outcome (MCC-13) | outcome (MKL-1) | outcome (MKL-2)

CC(C)=CCC[C@@](C)(O)[C@H]1CC=C(C)CC1
inactive: max response (CRL-7250) 1.58% | outcome (HEK293) | outcome (HaCat [1]) | max response (KB-3-1) 4.77% | max response (NIH3T3) -5.4% | outcome (HACAT [2]) | outcome (HEK293T) | outcome (MCC-13) | outcome (MCC-26) | outcome (MKL-1) | outcome (MKL-2)

CCOc1ccccc1O[C@H](c1ccccc1)[C@H]1CNCCO1
inactive: outcome (CRL-7250) | max response (HEK293) 2.57% | outcome (HaCat [1]) | max response (KB-3-1) 2.06% | max response (NIH3T3) 1.71% | outcome (HACAT [2]) | outcome (MCC-13) | outcome (MCC-26) | outcome (MKL-1) | outcome (MKL-2)

O[C@@H]1CO[C@H]2[C@@H]1OC[C@@H]2O
inactive: Potency (PAD) | Potency (PC15) | Potency (PC26) | Potency (PC49) | Potency (SC27B) | Potency (TAB109) | Potency (TAB113) | Potency (TAB165) | Potency (W2) | outcome (CRL-7250) | max response (HEK293) -0.534% | outcome (HaCat [1]) | max response (KB-3-1) 6.79% | max response (NIH3T3) 4.37% | outcome (HACAT [2]) | outcome (MCC-13) | outcome (MCC-26) | outcome (MKL-1) | outcome (MKL-2)

Cc1c(NC(C)C)c(=O)n(-c2ccccc2)n1C
inactive: Potency (PAD) | Potency (PC15) | Potency (PC26) | Potency (PC49) | Potency (SC27B) | Potency (TAB109) | Potency (TAB113) | Potency (TAB165) | Potency (W2) | outcome (CRL-7250) | max response (HEK293) -10.6% | outcome (HaCat [1]) | max response (KB-3-1) 6.84% | outcome (NIH3T3) | outcome (HACAT [2]) | outcome (MCC-13) | outcome (MCC-26) | outcome (MKL-1) | outcome (MKL-2)

OCc1ccc(Cl)cc1Cl
inactive: Potency (PAD) | Potency (PC15) | Potency (PC26) | Potency (PC49) | Potency (SC27B) | Potency (TAB109) | Potency (TAB113) | Potency (TAB165) | Potency (W2) | outcome (CRL-7250) | max response (HEK293) -6.19% | outcome (HaCat [1]) | max response (KB-3-1) -1.05% | outcome (NIH3T3) | outcome (HACAT [2]) | outcome (MCC-13) | outcome (MCC-26) | outcome (MKL-1) | outcome (MKL-2)

CC(=O)Oc1cccc(C)c1
inactive: Potency (PAD) | Potency (PC15) | Potency (PC26) | Potency (PC49) | Potency (SC27B) | Potency (TAB109) | Potency (TAB113) | Potency (TAB165) | Potency (W2) | max response (CRL-7250) 2.1% | max response (HEK293) -2.07% | outcome (HaCat [1]) | max response (KB-3-1) -6.53% | max response (NIH3T3) -2.31% | outcome (HACAT [2]) | outcome (MCC-13) | outcome (MCC-26) | outcome (MKL-1) | outcome (MKL-2)

Cc1ccc(S(=O)(=O)NC(=O)NC2CCCCC2)cc1
inactive: Potency (PAD) | Potency (PC15) | Potency (PC26) | Potency (PC49) | Potency (SC27B) | Potency (TAB109) | Potency (TAB113) | Potency (TAB165) | Potency (W2) | outcome (CRL-7250) | max response (HEK293) 2.4% | outcome (HaCat [1]) | max response (KB-3-1) 3.8% | max response (NIH3T3) 0.0689% | outcome (HACAT [2]) | outcome (MCC-13) | outcome (MCC-26) | outcome (MKL-1) | outcome (MKL-2)

Cc1c(NC(=O)c2cccnc2)c(=O)n(-c2ccccc2)n1C
inactive: Potency (PAD) | Potency (PC15) | Potency (PC26) | Potency (PC49) | Potency (SC27B) | Potency (TAB109) | Potency (TAB113) | Potency (TAB165) | Potency (W2) | max response (CRL-7250) -9.05% | max response (HEK293) 0.504% | outcome (HaCat [1]) | max response (KB-3-1) -0.639% | outcome (NIH3T3) | outcome (HACAT [2]) | outcome (MCC-13) | outcome (MCC-26) | outcome (MKL-1) | outcome (MKL-2)

C=CCNC(N)=S
inactive: Potency (PAD) | Potency (PC15) | Potency (PC26) | Potency (PC49) | Potency (SC27B) | Potency (TAB109) | Potency (TAB113) | Potency (TAB165) | Potency (W2) | max response (CRL-7250) -5.07% | max response (HEK293) -1.79% | outcome (HaCat [1]) | max response (KB-3-1) -9.92% | max response (NIH3T3) 4.81% | outcome (HACAT [2]) | outcome (MCC-13) | outcome (MCC-26) | outcome (MKL-1) | outcome (MKL-2)

CN1C(C)(C)CCCC1(C)C
inactive: Potency (PAD) | Potency (PC15) | Potency (PC26) | Potency (PC49) | Potency (SC27B) | Potency (TAB109) | Potency (TAB113) | Potency (TAB165) | Potency (W2) | max response (CRL-7250) -19.2% | max response (HEK293) -21.6% | outcome (HaCat [1]) | max response (KB-3-1) 7.25% | max response (NIH3T3) -1.07% | outcome (HACAT [2]) | outcome (MCC-13) | outcome (MCC-26) | outcome (MKL-1) | outcome (MKL-2)

CCN(CC)CC1CCCCN1CC(=O)N1c2ccccc2C(=O)Nc2cccnc21 (stereo not given)
inactive: Potency (PAD) | Potency (PC15) | Potency (PC26) | Potency (PC49) | Potency (SC27B) | Potency (TAB109) | Potency (TAB113) | Potency (TAB165) | Potency (W2) | max response (CRL-7250) -4.06% | max response (HEK293) 4.03% | outcome (HaCat [1]) | max response (KB-3-1) 6.89% | max response (NIH3T3) 4.32% | outcome (HACAT [2]) | outcome (MCC-13) | outcome (MCC-26) | outcome (MKL-1) | outcome (MKL-2)
